Assay outcomes (PubChem)
GRK2 inh: inhibitors of human GRK2 displacing RNA aptamer | 330,000 compounds, 0.59% hits | bead flow cytometry, FAM-aptamer displacement from GRK2 | inhibition of aptamer binding, % at 10 µM | P25098 | AID 488847;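 active means inhibition of aptamer binding above 40%, roughly 3 SD of noise, on plates passing a quality check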;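 further: median bead fluorescence of bound FAM aptamer so fluorescent compounds give negative values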
Target sequence (P25098 whole entry, looked up): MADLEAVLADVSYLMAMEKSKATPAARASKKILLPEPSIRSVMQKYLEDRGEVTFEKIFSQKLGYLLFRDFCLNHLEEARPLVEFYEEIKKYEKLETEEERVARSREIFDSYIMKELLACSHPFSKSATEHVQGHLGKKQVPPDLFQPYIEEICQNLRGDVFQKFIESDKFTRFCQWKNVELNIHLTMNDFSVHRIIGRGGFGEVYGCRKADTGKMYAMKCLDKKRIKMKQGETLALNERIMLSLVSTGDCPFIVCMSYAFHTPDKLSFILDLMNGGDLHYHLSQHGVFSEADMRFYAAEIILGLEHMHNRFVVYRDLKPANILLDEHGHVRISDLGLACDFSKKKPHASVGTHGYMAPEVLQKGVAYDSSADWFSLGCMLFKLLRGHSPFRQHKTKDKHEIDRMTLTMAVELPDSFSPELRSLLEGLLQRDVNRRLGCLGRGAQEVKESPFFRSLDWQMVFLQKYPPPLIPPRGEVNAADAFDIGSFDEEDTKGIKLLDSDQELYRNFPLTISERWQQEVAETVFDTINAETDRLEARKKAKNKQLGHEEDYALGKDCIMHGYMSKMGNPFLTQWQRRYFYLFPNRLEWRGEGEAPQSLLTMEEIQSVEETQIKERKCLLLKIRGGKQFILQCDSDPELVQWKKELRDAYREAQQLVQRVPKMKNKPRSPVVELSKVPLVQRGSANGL
MEKK2 mut-MEK5: signal of MEK5 binding to mutant human MEKK2 PB1 domain. bead flow cytometry, Alexa488-MEK5 binding to MEKK2 mutant. percent response, % at 10 µM. 290,000 compounds, 0.35% hits. AID 1530; in the data active means percent response above about 24%, passing the limit was not always enough
MEKK3 PB1 HTS: modulators (inhibitors or enhancers) of MEK5 binding to human MEKK3 PB1 domain | 290,000 compounds, 1.4% hits | binding response (% of control), % at 10 µM | bead-based flow cytometry, Alexa488-MEK5 binding to MEKK3; actives lie on both sides; 0 = blocked by unlabeled MEK5, 100 = vehicle | Q99759;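 active means binding response more than 3 SD above or below the average of its plate-row segment, actives on both sides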;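 further: Alexa488 bead fluorescence after subtracting the streptavidin-only scavenger bead signal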
MEKK2 WT-MEK5: raises or lowers MEK5 binding to wildtype human MEKK2 PB1 domain; bead flow cytometry, Alexa488-MEK5 binding to MEKK2 WT; actives lie on both sides; binding response (% of control), % at 10 µM; 290,000 compounds, 1.1% hits; Q9Y2U5; in the data active means binding response below about 67% or above about 130%
GRK2 CP1: human GRK2 inhibition confirmation, cherry pick 1 | shares compounds with GRK2 inh | bead-bound GRK2, FAM-aptamer displacement, flow cytometry | aptamer displacement, % at 10 µM | 2,000 compounds, 4% hits | AID 504451;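 active means aptamer displacement above 40%, near three times the noise of non-fluorescent compounds, on plates passing quality checks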;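 further: negative values mostly reflect intrinsic compound fluorescence rather than true enhancement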
Aptamer quench: fluorescent aptamer quenching in GRK2 counter-screen dose response. 110 tested, under 10 active. AID 504521. Fluorescent RNA aptamer beads, flow cytometry; hits give high values. shares compounds with GRK2 inh. fluorescence change (kMESF span), kMESF (test concentration not listed);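 active means compounds whose bead fluorescence drops by more than 37 kMESF across the dose range, marking them as dye quenchers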
FAM quench CP1: quenches fluorescent RNA aptamer, GRK2 hit artifact. AID 504580. fluorescence response (% of DMSO), % at 10 µM. 2,000 tested, under 10 active. Carboxyfluorescein RNA aptamer on beads, flow cytometry quenching; hits give low values. shares compounds with GRK2 inh;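 active means compounds that quench the bead-bound fluorescent RNA probe, cutting fluorescence to under half of the solvent control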;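 further: counterscreen run without GRK2 so only probe quenching by compound is measured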
GRK2 CP2: confirmation of human GRK2 inhibitors binding RNA aptamer site; shares compounds with GRK2 inh; bead-bound GRK2, FAM-aptamer displacement, flow cytometry; inhibition of aptamer binding, % at 10 µM; 360 tested, under 10 active; AID 504782;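 active means inhibition of aptamer binding above 40%, about triple the noise seen with nonglowing compounds, on plates passing quality control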;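 further: negative values mostly come from compounds that fluoresce themselves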
Aptamer quench3: aptamer fluorescence quenching in GRK2 counter-screen dose response; shares compounds with GRK2 inh; AID 504819; 25 tested, under 10 active; change in fluorescence (kMESF span), kMESF (no concentration beside the values); Streptavidin beads, FAM-RNA aptamer fluorescence quenching, flow cytometry;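 active means compounds quenching the bead-bound labeled aptamer, with fluorescence dropping by more than 37 kMESF over the dose range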
FAM quench SP: counter-screen for GRK2 binding hits: quenchers of fluorescent RNA aptamer | fluorescence response vs DMSO, % at 10 µM | AID 588494 | shares compounds with GRK2 inh | 360 tested, under 10 active | carboxyfluorescein RNA aptamer beads, flow cytometry quenching; hits give low values;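 active means response vs DMSO under 50%, meaning signal dropped by over half, treated as fluorescence quencher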;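 further: labelled aptamer on streptavidin beads without GRK2 as a quench counter-screen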
FAM quench PS1: counter-screen for GRK2 aptamer binding inhibitors: aptamer fluorescence quenching. fluorescence ratio to DMSO, % at 11.1 µM. 35 tested, under 10 active. shares compounds with GRK2 inh. Bead-bound FAM RNA aptamer fluorescence quenching, flow cytometry; hits give low values;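 active means compounds that dim the fluorescent label, raw bead signal shifting by over 33 units between lowest and highest dose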
Numbers stand for hits; . = inactive; / = no result shown. Compounds with a hit are over-represented: about 2.5% of the library has one in this group of screens.

SMILES | GRK2 inh | MEKK2 mut-MEK5 | MEKK3 PB1 HTS | MEKK2 WT-MEK5 | GRK2 CP1 | FAM quench CP1 | others
CC[C@@H](C)[C@@H]1CN([C@@H](C)CN2CCC[C@H]2CN2C(N)=NC[C@H]2CC(C)C)C(=N)N1CCc1ccc(Cl)c(Cl)c1 | 84 | / | / | / | / | / | GRK2 CP2=.;FAM quench SP=.
COc1cccc(/C=C/C(=O)OCC(=O)Nc2cc(S(=O)(=O)N3CCOCC3)ccc2C)c1 | . | . | . | . | / | /
CC1O[C@@H]2O[C@](O[C@H](C)CC[C@@H](C)O)(c3ccccc3)O[C@@H]2C[C@H]1O (stereo not given in full) | . | / | / | / | / | /
Fc1ccc(CNc2cnccn2)cc1 | 64 | . | . | . | . | .
O=C(CCS(=O)(=O)c1ccc(Br)cc1)NCc1ccco1 | 63 | . | . | . | . | . | Aptamer quench=.;Aptamer quench3=.
Cc1ccc(-c2csc3nc(C)n(N)c(=O)c23)cc1 | . | . | . | . | / | /
O=S(=O)(Nc1ccc(-c2cn3c(n2)SCC3)cc1)c1ccccc1F | . | . | . | . | / | /
CCn1cc(C(=O)NN)c(=O)c2cc(F)c(N3CCOCC3)cc21 | . | . | . | . | / | /
COc1cccc(OC)c1OCCCCCCN1CCN(C)CC1 | . | . | . | . | / | /
N#Cc1c(SCc2c(Cl)cccc2Cl)nc(N)[nH]c1=S | . | / | / | / | / | /
CCCCNCCOCCOc1ccc(C)cc1Br | . | . | . | . | / | /
CN(Cc1ccccc1)c1nc(CN2CCOCC2)nc2scc(-c3ccccc3)c12 | . | . | . | . | . | .
O=C(O)C[C@H]1c2cc(F)ccc2S(=O)(=O)N1C1CCCC1 | 44 | . | . | . | . | .
C=C(C)C(=O)Nc1cccc(C2=NOC3(C2)C[C@@H](C(N)=O)N(C(=O)CCCCC)C3)c1 (stereo not given in full) | 98 | . | . | . | 90 | . | Aptamer quench=.
CCN(CC(=O)N1CCOCC1)S(=O)(=O)c1ccc(Cl)cc1 | . | . | . | . | / | /
Cc1c(CCC(=O)NCCCC(=O)O)c(=O)oc2cc3oc4c(c3cc12)CCCC4 | / | . | . | . | / | /
Cc1cc(S(=O)(=O)N2CCCCC2)ccc1OCC(=O)N1CCOCC1 | . | . | . | . | / | /
Clc1ccc(CN2C3=NCCCN3c3ccccc32)c(Cl)c1 | . | . | . | . | / | /
COCCn1nnnc1C(c1cccc(OC)c1OC)N1CCN(C(=O)c2ccco2)CC1 (stereo not given) | 100 | . | . | . | . | .
Cc1ccc(-c2csc3ncn(CC(=O)NCC(c4ccco4)N4CCCC4)c(=O)c23)cc1 (stereo not given) | 78 | / | / | / | . | .
O=C(/C=C/c1ccccc1)c1ccccc1 | . | . | . | . | / | /
O=C(O)Cc1ccc(-n2cccc2)cc1 | 99.0 | . | . | . | 99.0 | . | Aptamer quench=.;FAM quench PS1=.
C/C=C(/C)C(=O)OC1c2c(ccc3ccc(=O)oc23)OC(C)(C)C1OC(=O)/C(C)=C\C (stereo not given) | 70 | . | . | . | . | .
CC1(C(=O)N2CC3(CC(c4cccc(NC(=O)CC(c5ccccc5)c5ccccc5)c4)=NO3)C[C@@H]2C(N)=O)CC1 (stereo not given in full) | . | . | . | . | / | / | GRK2 CP2=.;FAM quench SP=.
Cc1ccc(Cl)cc1C1=CC(=O)C[C@H](c2ccc(F)cc2)C1 | 64 | / | / | / | . | .
SMILES | GRK2 inh | MEKK2 mut-MEK5 | MEKK3 PB1 HTS | MEKK2 WT-MEK5 | GRK2 CP1 | FAM quench CP1 | others
O=C(O)C[C@H]1c2cc(F)ccc2S(=O)(=O)N1C1CCCCC1 | . | . | . | . | / | /
CCOc1ccc(NC(=O)CCS(=O)(=O)c2ccc(Br)cc2)cc1 | 83.0 | . | . | . | / | / | GRK2 CP2=60.0;Aptamer quench3=.;FAM quench SP=.;FAM quench PS1=.
CC1Nc2nc(N(C)C)[nH]c(=O)c2NC1C (stereo not given) | . | . | . | . | . | .
CC(CCC(=O)O)C1CC[C@@]2(C)C3C(=O)CC4C(C)(C)C(O)CC[C@]4(C)C3C(=O)C[C@]12C (stereo not given in full) | 44 | . | . | . | . | .
CSC1=NC(=O)/C(=C/c2ccc(SC)cc2)S1 | 58 | . | . | . | . | .
O=C(NC1=NCCS1)C1CCN(S(=O)(=O)c2ccc(Cl)cc2)CC1 | . | / | / | / | / | /
Cc1cc(NC(=O)C2CC(=O)N(c3ccc(F)cc3)C2)no1 (stereo not given) | . | . | . | . | / | /
Cc1ccccc1C(=O)Nc1cccc(NC(=O)c2ncn[nH]2)c1 | 99.0 | . | . | . | . | .
COCCNC(=O)c1c[nH]c2ccc(OC)cc2c1=O | . | . | . | . | / | /
O=C(CSc1cn(CCNC(=O)c2cccs2)c2ccccc12)NC1CCCCC1 | . | . | . | . | / | / | GRK2 CP2=.;FAM quench SP=.
O=C(Nc1cccc(-c2ccc(N3CCOCC3)nn2)c1)c1ccc([N+](=O)[O-])cc1 | . | / | / | / | / | /
CCCCCC(=O)Nc1cccc(C2=NOC3(C2)C[C@@H](C(N)=O)N(C(=O)c2ccc(OC)cc2)C3)c1 (stereo not given in full) | 65 | . | . | . | . | . | Aptamer quench=.
CCOc1ccc(CCNC(=O)C2CC(C)=CCC2C(=O)O)cc1OCC (stereo not given) | 66 | . | . | . | 53 | . | Aptamer quench=.
Cc1ccc(C(=O)CSc2nnc3c4ccccc4nc(C(C)(C)C)n23)cc1 | . | . | . | . | / | /
Cc1ccc(S(=O)(=O)N(C)c2ccc3sc(C)nc3c2)cc1 | . | . | . | . | / | /
COCCCNCCOCCOc1ccc(C)cc1Br | 100 | . | . | . | / | / | GRK2 CP2=.;FAM quench SP=.
Cc1cccc(C(=O)O/N=C(\N)c2ccc(Br)cc2)c1 | . | . | . | . | / | /
CN(C(=O)c1cnccn1)c1c(N)n(Cc2ccccc2)c(=O)[nH]c1=O | . | / | / | / | / | /
CC(=O)N1CCN(Cc2nc3cc(Cl)ccc3c(=O)[nH]2)CC1 | 87 | . | . | . | 42 | . | Aptamer quench=.;GRK2 CP2=.;FAM quench SP=.;FAM quench PS1=.
Cc1ccc(NC(=O)CC2S/C(=N/N=C3/NC(=O)CS3)NC2=O)cc1 (stereo not given) | 91 | . | . | . | . | .
Cc1cccc(C)c1NS(=O)(=O)c1cc2c3c(c1)CC(=O)N3CCC2 | . | . | . | . | / | /
COc1ccccc1CN(C)C(=O)COC(=O)c1c(C)noc1C | . | / | / | / | / | /
O=C(CSc1nc2ccccc2[nH]1)N=Nc1c(O)[nH]c2ccccc12 | . | . | . | . | / | /
O=C(CSc1nc(-c2ccc(F)cc2)nc2ccc(F)cc12)Nc1cccc(C(=O)O)c1 | . | . | . | . | / | /
Cc1ccc2cc(CN(C(=O)c3ccco3)c3ccccc3)c(=O)[nH]c2c1 | . | . | . | . | / | /
